Experimental data from PubChem BioAssay (Tox21).
Results filed as inconclusive are left out. Where a call stands in place of a potency, no number is given. Values without a mark were called inactive. The source made the active and inactive calls. Calls come from the whole dose curve.

Biological target: 5-hydroxytryptamine receptor 2A (Homo sapiens) (UniProt P28223)
Assay: 5-hydroxytryptamine receptor 2A (HTR2A) small molecule antagonists, cell-based qHTS assay (AID 1963586); note: nearly all actives have a fitted effect of over 45% in size
How it was run: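 Antagonist-mode intracellular calcium assay: DOI (4 nM) added after 5 min compound pre-incubation at room temperature to dye-loaded HTR2A-CHO cells. Fluorescence followed for 3 min, sampled every second.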
Potency is the fitted concentration of half-maximal effect.

Chain of 5-hydroxytryptamine receptor 2A (Homo sapiens) (P28223 whole entry, looked up): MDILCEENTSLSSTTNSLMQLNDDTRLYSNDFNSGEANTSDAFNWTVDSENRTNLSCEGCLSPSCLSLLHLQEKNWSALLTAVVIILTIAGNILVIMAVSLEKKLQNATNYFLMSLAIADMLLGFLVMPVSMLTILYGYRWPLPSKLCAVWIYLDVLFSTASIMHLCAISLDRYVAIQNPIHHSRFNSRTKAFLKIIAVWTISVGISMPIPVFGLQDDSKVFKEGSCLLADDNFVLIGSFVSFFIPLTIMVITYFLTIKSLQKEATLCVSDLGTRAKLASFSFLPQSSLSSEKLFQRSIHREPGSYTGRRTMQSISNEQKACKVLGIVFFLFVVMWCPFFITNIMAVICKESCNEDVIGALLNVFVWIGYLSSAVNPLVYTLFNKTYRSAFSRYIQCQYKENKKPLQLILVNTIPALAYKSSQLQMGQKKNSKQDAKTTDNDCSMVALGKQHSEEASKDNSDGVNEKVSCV

Row | Compound | Potency | activity, negative = inhibition
1 | C[C@H]1C[C@@H](O)CC(C)(C)C1 | inactive | –
2 | CC(C)CNCC(C)C | inactive | –
3 | C/C=C(\C)C(=O)OC/C=C(\C)CCC=C(C)C | inactive | –
4 | CCCCC/C=C/C=C/C=O | inactive | –
5 | CC(C)CCOCCC(C)C | inactive | –
6 | CC(C)c1cccc(O)c1 | inactive | –
7 | O=C(O)/C=C/c1ccc(Cn2ccnc2)cc1 | inactive | –
8 | CC(C)(CCl)c1ccccc1 | inactive | –
9 | CCO[Si](C)(C)OCC | inactive | –
10 | Nc1nccs1 | inactive | –
11 | Cl/C(=C\n1cncn1)c1ccc(Cl)cc1Cl | inactive | –
12 | CNC(=O)c1c(I)c(NC(C)=O)c(I)c(C(=O)O)c1I | inactive | –
13 | C1CCC2OC2C1 (stereo unspecified) | inactive | –
14 | C/C(Cl)=C/CCl | inactive | –
15 | CC(=O)N[C@@H](CC(C)C)C(=O)O | inactive | –
16 | CC(=O)O[C@@H]1CC2C3CCc4cc(OC(=O)c5ccccc5)ccc4C3CCC2(C)[C@H]1OC(C)=O (stereo partly specified) | inactive | –
17 | O=C(O)c1cc(=O)c2ccccc2o1 | inactive | –
18 | CC(C#N)(CCC(=O)O)N=NC(C)(C#N)CCC(=O)O (stereo unspecified) | inactive | –
19 | CSc1nnc(C(C)(C)C)c(=O)[nH]1 | inactive | –
20 | CC(C)(C)c1ccc(O)c(C(C)(C)C)c1 | 23.7 µM (active) | –
21 | CC(C)OC=O | inactive | –
22 | C=C(C)C(=O)NCCCN(C)C | inactive | –
23 | CCOCCC(=O)OCC | inactive | –
24 | C/C=C/C(=O)CCCC | inactive | –

Row | Compound | Potency | activity, negative = inhibition
25 | CC(O)CNCC(C)O (stereo unspecified) | inactive | –
26 | c1ccc2cnncc2c1 | inactive | –
27 | CCOC(=O)c1ccc(O)c(O)c1 | inactive | –
28 | CC1CCc2nccnc21 (stereo unspecified) | inactive | –
29 | CC1=CCC(O)(C(C)C)CC1 (stereo unspecified) | inactive | –
30 | NNC(=O)c1cccc(C(=O)NN)c1 | inactive | –
31 | CCC1CCCCC1 | inactive | –
32 | CC(C)CCCCCCCCCCCCCCC(=O)O | inactive | –
33 | CC(C)CCCCCCc1ccc(O)cc1 | 34 µM (active) | –
34 | CC(N)CN (stereo unspecified) | inactive | –
35 | C=CCOC(=O)CCCCCCCC | inactive | –
36 | CCCCCCCC(=O)N(C)C | inactive | –
37 | O=[N+]([O-])c1cncn1CCN1CCOCC1 | inactive | –
38 | O=S(=O)(O)c1ccc2cc(O)c(S(=O)(=O)O)cc2c1 | inactive | –
39 | O=C(c1ccccc1)C1(O)CCCCC1 | inactive | –
40 | CCCCCCCCCOCC1CO1 (stereo unspecified) | inactive | –
41 | CC(C)OC(=O)C(O)(CC(=O)O)CC(=O)O | inactive | –
42 | CN(C)c1cc(NC(=O)CNC(C)(C)C)c(O)c2c1C[C@H]1C[C@H]3[C@H](N(C)C)C(=O)C(C(N)=O)=C(O)[C@@]3(O)C(=O)C1=C2O | inactive | –
43 | O=S(=O)(O)c1cccc(S(=O)(=O)O)c1 | inactive | –
44 | ON(Cc1ccccc1)Cc1ccccc1 | inactive | –
45 | Cc1ccc(S(N)(=O)=O)cc1 | inactive | –
46 | O=C(O)c1cc(-c2ccccc2)nc2ccccc12 | inactive | –
47 | CCCC=O | inactive | –
48 | COc1cccc(OC)c1O | inactive | –

Row | Compound | Potency | activity, negative = inhibition
49 | O=C(c1ccc(O)cc1O)c1ccc(O)cc1O | inactive | –
50 | NC(=S)N/N=C/c1cccnc1 | inactive | –
51 | Nc1ccccc1S(=O)(=O)O | inactive | –
52 | Nc1cc(S(=O)(=O)O)cc2cc(S(=O)(=O)O)cc(O)c12 | inactive | –
53 | CCCCc1ccc(Cl)cc1 | inactive | –
54 | CCC(N)(CO)CO | inactive | –
55 | c1ccc(CNCc2ccccc2)cc1 | 8.4 µM (active) | –
56 | Cc1sccc1Br | inactive | –
57 | CCCCC(CC)COC(=O)c1ccc(O)cc1 (stereo unspecified) | 37.5 µM (active) | –
58 | C[C@@H](O)[C@H]1C(=O)N2C(C(=O)O)=C(SCCN=CN)C[C@H]12 | inactive | –
59 | CCCCCCCCCCCC[N+](C)(C)CCCS(=O)(=O)[O-] | inactive | –
60 | CC(=O)NCCO | inactive | –
61 | CCC(C)c1ccccc1 (stereo unspecified) | inactive | –
62 | CCCCCCCCCCCCCCC(=O)O | inactive | –
63 | O=[N+]([O-])c1ccccc1CCO | inactive | –
64 | Cc1ccc2ccccc2c1[N+](=O)[O-] | inactive | –
65 | C=CCOCC(CC)(CO)COCC=C | inactive | –
66 | COC(=O)c1cc(Cl)ccc1OC | inactive | –
67 | CCCOCCC | inactive | –
68 | NC(=O)CCCCC(N)=O | inactive | –
69 | Fc1ccccc1-c1ccccc1 | inactive | –
70 | CCC(O)CO (stereo unspecified) | inactive | –
71 | O=C(O)CN(CCN(CC(=O)O)CC(=O)O)CCN(CC(=O)O)CC(=O)O | – | 10.6% [at 12.7 µM]
